In the supplement of paper PMC10849652:
About 8,800 targets were measured; listed, in parts, are those with a hit and a random draw of the rest. About 0.5% of all pairs of compound and target were hits.

How the values were obtained:
Test in all cases: log2 fold change, soluble protein after heating vs DMSO (PISA); higher = thermal stabilisation; K562 lysate, 10 uM; active = over 0.2 and 3.5 SD of the protein, either way, in both replicates (recomputed)
vemurafenib = compound: CCCS(=O)(=O)Nc1ccc(F)c(C(=O)c2c[nH]c3ncc(-c4ccc(Cl)cc4)cc23)c1F [vemurafenib]
Summary of the method: (§1)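 Pellets of K562 cells were dounce-homogenised in PBS pH 7.4 with 1 mM MgCl2, and the crude extract was held at 1 mg/mL protein for a 30 min treatment with 10 μM compound. Aliquots were heated for 3 min over 48°C-58°C and pooled before NP-40 was added to 0.5% at 4°C. The supernatant from 21,000xg for 90 min was quantified by TMTpro 16plex LC-MS/MS with channel sums equalised. Values are reported from duplicates as log-two fold change in thermal stability relative to solvent controls.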

[1] = compound: CCCS(=O)(=O)Nc1ccc(F)c(C(=O)c2c[nH]c3ncc(Cl)cc23)c1F
Summary of the method: as §1

barasertib = compound: CCN(CCCOc1ccc2c(Nc3cc(CC(=O)Nc4cccc(F)c4)[nH]n3)ncnc2c1)CCOP(=O)(O)O [barasertib]
Summary of the method: as §1

[2] = compound: CC[C@@H]1C(=O)N(C)c2cnc(Nc3ccc(C(=O)NC4CCN(C)CC4)cc3OC)nc2N1C1CCCC1
Summary of the method: as §1

volasertib = compound: CC[C@@H]1C(=O)N(C)c2cnc(Nc3ccc(C(=O)N[C@H]4CC[C@H](N5CCN(CC6CC6)CC5)CC4)cc3OC)nc2N1C(C)C [volasertib]
Summary of the method: as §1

[3] = compound: CCn1c(C(=O)N(C2CC2)C2CC2)cc2c3c(ncn3C)c(Nc3cc(C)n(C)n3)nc21
Summary of the method: as §1

[4] = compound: CCn1cc(-c2ccnc3[nH]c(-c4cccc(CN(C)C)c4)cc23)c(-c2ccc(NC(=O)N(C)C)cc2)n1
Summary of the method: as §1

[5] = compound: CN1CCC(CNc2ccc3ncc(-c4cccc(OC(F)(F)F)c4)n3n2)CC1
Summary of the method: as §1

saracatinib = compound: CN1CCN(CCOc2cc(OC3CCOCC3)c3c(Nc4c(Cl)ccc5c4OCO5)ncnc3c2)CC1 [saracatinib]
Summary of the method: as §1

sotrastaurin = compound: CN1CCN(c2nc(C3=C(c4c[nH]c5ccccc45)C(=O)NC3=O)c3ccccc3n2)CC1 [sotrastaurin]
Summary of the method: as §1

alvocidib = compound: CN1CC[C@H](c2c(O)cc(O)c3c(=O)cc(-c4ccccc4Cl)oc23)[C@H](O)C1 [alvocidib]
Summary of the method: as §1

Tubastatin A = compound: CN1CCc2c(c3ccccc3n2Cc2ccc(C(=O)NO)cc2)C1 [Tubastatin A]
Summary of the method: as §1

[6] = compound: CNC(=O)C1=CC=CC=C1NC2=NC(=NC=C2Cl)NC3=C(C=C(C=C3)N4CCOCC4)OC
Summary of the method: as §1

defactinib = compound: CNC(=O)c1ccc(Nc2ncc(C(F)(F)F)c(NCc3nccnc3N(C)S(C)(=O)=O)n2)cc1 [defactinib]
Summary of the method: as §1

[7] = compound: CNc1nc(-c2ccc3c(N)n[nH]c3c2)cc(N2C[C@@H](C(=O)NC3CCCCC3)CC[C@H]2C)n1
Summary of the method: as §1

encorafenib = compound: COC(=O)N[C@@H](C)CNc1nccc(-c2cn(C(C)C)nc2-c2cc(Cl)cc(NS(C)(=O)=O)c2F)n1 [encorafenib]
Summary of the method: as §1

[8] = compound: COC(=O)[C@H](CCSC)NC(=O)C1=C(C=C(C=C1)NC[C@H](CS)N)C2=CC=CC=C2
Summary of the method: as §1

alisertib = compound: COc1cc(Nc2ncc3c(n2)-c2ccc(Cl)cc2C(c2c(F)cccc2OC)=NC3)ccc1C(=O)O [alisertib]
Summary of the method: as §1

[9] = compound: COc1cc2nc(-c3cc(F)ccc3O)nc(N[C@@H]3CNC[C@H]3C(C)(C)O)c2cc1OC
Summary of the method: as §1

gefitinib = compound: COc1cc2ncnc(Nc3ccc(F)c(Cl)c3)c2cc1OCCCN1CCOCC1 [gefitinib]
Summary of the method: as §1

Measured: log2 fold change

BLM (UniProt P54132)
Chain of UniProt P54132 (P54132 whole entry, looked up): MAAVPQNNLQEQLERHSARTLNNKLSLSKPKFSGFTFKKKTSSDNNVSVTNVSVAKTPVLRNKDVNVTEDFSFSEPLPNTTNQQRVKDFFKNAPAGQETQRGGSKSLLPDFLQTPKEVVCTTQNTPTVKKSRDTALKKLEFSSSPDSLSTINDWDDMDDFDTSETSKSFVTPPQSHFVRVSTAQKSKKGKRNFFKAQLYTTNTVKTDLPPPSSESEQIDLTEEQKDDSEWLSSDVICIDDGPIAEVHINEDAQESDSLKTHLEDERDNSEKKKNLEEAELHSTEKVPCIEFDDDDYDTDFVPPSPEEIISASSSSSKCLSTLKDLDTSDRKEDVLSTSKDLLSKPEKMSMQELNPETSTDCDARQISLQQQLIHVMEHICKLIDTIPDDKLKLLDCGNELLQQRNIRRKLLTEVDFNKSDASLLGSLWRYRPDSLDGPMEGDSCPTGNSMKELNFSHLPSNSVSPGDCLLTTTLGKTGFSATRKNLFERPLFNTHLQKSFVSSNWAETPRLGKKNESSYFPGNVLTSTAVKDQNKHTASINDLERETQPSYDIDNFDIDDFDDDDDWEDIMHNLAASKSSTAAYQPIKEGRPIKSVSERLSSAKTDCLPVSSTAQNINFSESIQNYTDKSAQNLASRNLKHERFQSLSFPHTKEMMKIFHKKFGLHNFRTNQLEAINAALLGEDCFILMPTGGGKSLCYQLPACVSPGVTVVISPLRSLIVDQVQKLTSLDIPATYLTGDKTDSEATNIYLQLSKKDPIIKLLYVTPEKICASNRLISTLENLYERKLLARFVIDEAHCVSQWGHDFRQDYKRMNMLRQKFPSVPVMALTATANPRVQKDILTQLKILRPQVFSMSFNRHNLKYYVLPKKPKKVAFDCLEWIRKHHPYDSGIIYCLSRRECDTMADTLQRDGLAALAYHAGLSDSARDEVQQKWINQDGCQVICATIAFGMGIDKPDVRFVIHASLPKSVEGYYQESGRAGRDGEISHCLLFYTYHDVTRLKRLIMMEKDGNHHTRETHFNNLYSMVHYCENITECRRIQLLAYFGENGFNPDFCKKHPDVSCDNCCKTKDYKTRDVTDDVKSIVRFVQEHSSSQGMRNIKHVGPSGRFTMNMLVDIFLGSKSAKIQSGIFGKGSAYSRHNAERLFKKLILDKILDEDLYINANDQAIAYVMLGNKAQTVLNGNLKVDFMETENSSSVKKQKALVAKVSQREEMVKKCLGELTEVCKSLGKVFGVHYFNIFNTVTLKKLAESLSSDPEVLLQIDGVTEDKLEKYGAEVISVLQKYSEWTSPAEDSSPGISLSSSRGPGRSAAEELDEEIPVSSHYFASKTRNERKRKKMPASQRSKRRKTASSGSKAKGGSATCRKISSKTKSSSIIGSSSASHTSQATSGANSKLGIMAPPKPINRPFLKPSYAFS
inactive: vemurafenib 0.007 | [1] 0.013 | barasertib -0.071 | [2] -0.063 | volasertib -0.029 | [3] 0.054 | [4] 0.247 | [5] -0.14 | saracatinib -0.014 | sotrastaurin -0.01 | alvocidib 0.082 | Tubastatin A -0.07 | [6] 0.071 | defactinib 0.031 | [7] 0.001 | encorafenib 0.043 | [8] 0.018 | alisertib -0.025 | [9] -0.006 | gefitinib -0.054

BRAF (UniProt P15056)
inactive: barasertib 0.012 | [2] -0.069 | volasertib -0.044 | [3] -0.023 | [4] -0.11 | [5] 0.037 | saracatinib 0.017 | sotrastaurin -0.025 | alvocidib -0.019 | Tubastatin A -0.071 | [6] 0.016 | defactinib 0.067 | [7] -0.016 | [8] 0.043 | alisertib -0.021 | [9] -0.019 | gefitinib 0.045
active: vemurafenib 1.03 | [1] 0.765 | encorafenib 0.984

CALM2 (UniProt P0DP24)
active: barasertib 0.564
inactive: vemurafenib 0.028 | [1] 0.011 | [2] 0.038 | volasertib 0.024 | [3] -0.079 | [4] -0.22 | [5] 0.237 | saracatinib 0.029 | sotrastaurin 0 | alvocidib -0.063 | Tubastatin A 0.018 | [6] -0.059 | defactinib -0.016 | [7] 0.124 | encorafenib 0.03 | [8] -0.085 | alisertib 0.011 | [9] 0.026 | gefitinib -0.13

CCT6A (UniProt P40227)
inactive: vemurafenib -0.026 | [1] -0.005 | barasertib -0.03 | [2] -0.006 | volasertib 0.024 | [3] 0.011 | [4] -0.024 | [5] -0.002 | saracatinib -0.004 | sotrastaurin -0.001 | alvocidib 0.027 | Tubastatin A 0.025 | [6] 0.006 | defactinib -0.018 | [7] -0.001 | encorafenib -0.015 | [8] -0.024 | alisertib 0.012 | [9] -0.003 | gefitinib -0.021

BCL2L12 (UniProt Q9HB09)
Chain of UniProt Q9HB09 (Q9HB09 whole entry, looked up): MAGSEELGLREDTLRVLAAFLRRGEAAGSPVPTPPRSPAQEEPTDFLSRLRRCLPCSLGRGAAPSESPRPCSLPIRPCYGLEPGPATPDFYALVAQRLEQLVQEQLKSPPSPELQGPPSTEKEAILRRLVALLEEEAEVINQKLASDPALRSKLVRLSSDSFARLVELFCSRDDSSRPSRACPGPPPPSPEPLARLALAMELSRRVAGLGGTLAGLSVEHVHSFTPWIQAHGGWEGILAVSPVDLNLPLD
inactive: vemurafenib -0.032 | [1] 0.08 | barasertib 0.166 | [2] 0.013 | volasertib -0.06 | [3] 0.087 | [4] 0.018 | [5] 0.116 | saracatinib 0.057 | sotrastaurin -0.007 | alvocidib 0.012 | Tubastatin A 0.016 | [6] -0.087 | defactinib 0.113 | [7] -0.059 | encorafenib -0.207 | [8] 0.023 | alisertib 0.008 | [9] 0.1 | gefitinib -0.062

CDC25C (UniProt P30307)
Chain of UniProt P30307 (P30307 whole entry, looked up): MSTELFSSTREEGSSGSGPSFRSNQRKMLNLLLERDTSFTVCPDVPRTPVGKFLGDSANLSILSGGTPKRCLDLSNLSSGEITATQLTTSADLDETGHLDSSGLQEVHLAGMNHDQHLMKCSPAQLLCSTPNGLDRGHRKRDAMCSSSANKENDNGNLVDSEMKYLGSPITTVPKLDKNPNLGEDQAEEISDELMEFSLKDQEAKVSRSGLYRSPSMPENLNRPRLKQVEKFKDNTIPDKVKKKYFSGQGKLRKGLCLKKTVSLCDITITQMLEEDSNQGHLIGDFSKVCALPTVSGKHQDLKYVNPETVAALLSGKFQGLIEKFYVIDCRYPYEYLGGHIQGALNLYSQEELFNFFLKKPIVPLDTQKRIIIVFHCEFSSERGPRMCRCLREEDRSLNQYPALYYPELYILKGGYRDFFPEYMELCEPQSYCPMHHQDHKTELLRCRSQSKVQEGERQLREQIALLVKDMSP
inactive: vemurafenib 0.031 | [1] 0.093 | barasertib -0.028 | [2] -0.08 | volasertib -0.004 | [3] 0.083 | [4] 0.314 | [5] 0.155 | saracatinib -0.053 | sotrastaurin 0.016 | alvocidib 0.022 | Tubastatin A -0.09 | [6] 0.041 | defactinib 0.067 | [7] -0.073 | encorafenib 0.078 | [8] 0.14 | alisertib 0.054 | [9] 0.04 | gefitinib -0.069

CAMKK1 isoform 2 (UniProt Q8N5S9)
active: [6] 0.305
inactive: vemurafenib -0.041 | [1] -0.062 | barasertib 0.11 | [2] 0.103 | volasertib 0.136 | [3] 0.115 | [4] -0.204 | [5] 0.041 | saracatinib -0.063 | sotrastaurin -0.013 | alvocidib 0.088 | Tubastatin A -0.167 | defactinib 0.051 | [7] -0.118 | encorafenib 0.014 | [8] 0.126 | alisertib -0.033 | [9] -0.048 | gefitinib 0.03

CCPG1 isoform 5 (UniProt Q9ULG6)
inactive: vemurafenib 0.082 | [1] -0.038 | barasertib 0.034 | [2] 0.066 | volasertib 0 | [3] 0.071 | [4] -0.081 | [5] 0.04 | saracatinib 0.049 | sotrastaurin 0.051 | alvocidib 0.029 | Tubastatin A 0.006 | [6] 0.028 | defactinib -0.03 | [7] -0.02 | encorafenib 0.049 | [8] -0.165 | alisertib -0.073 | gefitinib -0.061
active: [9] 0.303

CCDC186 (UniProt Q7Z3E2)
Chain of UniProt Q7Z3E2 (Q7Z3E2 whole entry, looked up): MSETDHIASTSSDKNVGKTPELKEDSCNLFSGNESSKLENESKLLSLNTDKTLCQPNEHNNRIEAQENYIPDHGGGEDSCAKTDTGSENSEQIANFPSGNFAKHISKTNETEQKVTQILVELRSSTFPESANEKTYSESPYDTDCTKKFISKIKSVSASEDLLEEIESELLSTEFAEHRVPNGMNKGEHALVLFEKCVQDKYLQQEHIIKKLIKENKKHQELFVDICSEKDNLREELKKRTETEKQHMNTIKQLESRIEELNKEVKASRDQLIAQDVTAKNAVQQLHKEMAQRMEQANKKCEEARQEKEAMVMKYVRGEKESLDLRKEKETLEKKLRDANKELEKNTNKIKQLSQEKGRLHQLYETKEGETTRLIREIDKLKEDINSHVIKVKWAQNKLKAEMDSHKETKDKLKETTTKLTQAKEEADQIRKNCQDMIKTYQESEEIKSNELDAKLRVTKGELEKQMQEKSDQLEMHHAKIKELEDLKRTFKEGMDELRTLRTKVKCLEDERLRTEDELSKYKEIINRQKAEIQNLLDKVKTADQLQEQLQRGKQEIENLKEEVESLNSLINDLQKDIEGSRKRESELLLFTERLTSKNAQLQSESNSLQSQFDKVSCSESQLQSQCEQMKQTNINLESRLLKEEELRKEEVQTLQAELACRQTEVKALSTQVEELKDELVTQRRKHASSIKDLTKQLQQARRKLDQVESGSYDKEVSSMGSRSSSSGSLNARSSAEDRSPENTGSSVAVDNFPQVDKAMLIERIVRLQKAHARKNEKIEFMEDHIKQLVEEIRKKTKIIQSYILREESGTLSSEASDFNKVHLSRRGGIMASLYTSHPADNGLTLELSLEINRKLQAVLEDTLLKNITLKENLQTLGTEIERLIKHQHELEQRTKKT
active: [4] 0.332
inactive: vemurafenib -0.007 | [1] 0.069 | barasertib -0.029 | [2] 0.069 | volasertib 0.031 | [3] 0.019 | [5] -0.033 | saracatinib -0.003 | sotrastaurin -0.054 | alvocidib 0.056 | Tubastatin A 0.004 | [6] 0.062 | defactinib -0.012 | [7] -0.029 | encorafenib 0.067 | [8] -0.004 | alisertib 0.015 | [9] 0.004 | gefitinib 0.055

CASP3 (UniProt P42574)
Chain of UniProt P42574 (P42574 whole entry, looked up): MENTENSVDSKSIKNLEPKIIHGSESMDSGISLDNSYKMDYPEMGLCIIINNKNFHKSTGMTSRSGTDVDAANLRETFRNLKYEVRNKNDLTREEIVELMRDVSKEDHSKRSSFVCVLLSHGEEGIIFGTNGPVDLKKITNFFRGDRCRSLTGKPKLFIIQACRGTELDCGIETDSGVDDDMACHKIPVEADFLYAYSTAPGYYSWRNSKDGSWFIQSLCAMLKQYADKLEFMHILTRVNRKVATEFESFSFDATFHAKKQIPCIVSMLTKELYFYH
inactive: vemurafenib 0.002 | [1] 0.015 | barasertib -0.024 | [2] 0.034 | volasertib 0.013 | [3] -0.011 | [5] -0.049 | saracatinib -0.036 | sotrastaurin -0.013 | alvocidib 0.045 | Tubastatin A 0.056 | [6] 0.066 | defactinib 0.008 | [7] 0.064 | encorafenib 0.011 | [8] -0.061 | alisertib -0.037 | [9] 0.001 | gefitinib -0.001
active: [4] 0.279

CCAR2 (UniProt Q8N163)
inactive: vemurafenib -0.007 | [1] -0.004 | barasertib -0.047 | [2] -0.01 | volasertib -0.031 | [3] 0.01 | [4] -0.057 | [5] 0.032 | saracatinib -0.002 | sotrastaurin 0.007 | alvocidib -0.052 | Tubastatin A -0.096 | [6] 0.001 | defactinib 0.018 | [7] -0.02 | encorafenib 0.014 | [8] 0.011 | alisertib 0.014 | [9] 0 | gefitinib 0.003

CDC42BPA isoform 6 (UniProt Q5VT25)
inactive: vemurafenib 0.01 | [1] 0.036 | barasertib -0.006 | [2] -0.111 | volasertib -0.043 | [3] 0.021 | [4] 0.062 | [5] -0.118 | saracatinib -0.021 | sotrastaurin -0.023 | alvocidib -0.099 | Tubastatin A -0.13 | [6] -0.015 | defactinib -0.002 | [7] -0.065 | encorafenib 0.017 | [8] 0.093 | alisertib -0.005 | [9] -0.019 | gefitinib -0.004

CCDC47 (UniProt Q96A33)
Chain of UniProt Q96A33 (Q96A33 whole entry, looked up): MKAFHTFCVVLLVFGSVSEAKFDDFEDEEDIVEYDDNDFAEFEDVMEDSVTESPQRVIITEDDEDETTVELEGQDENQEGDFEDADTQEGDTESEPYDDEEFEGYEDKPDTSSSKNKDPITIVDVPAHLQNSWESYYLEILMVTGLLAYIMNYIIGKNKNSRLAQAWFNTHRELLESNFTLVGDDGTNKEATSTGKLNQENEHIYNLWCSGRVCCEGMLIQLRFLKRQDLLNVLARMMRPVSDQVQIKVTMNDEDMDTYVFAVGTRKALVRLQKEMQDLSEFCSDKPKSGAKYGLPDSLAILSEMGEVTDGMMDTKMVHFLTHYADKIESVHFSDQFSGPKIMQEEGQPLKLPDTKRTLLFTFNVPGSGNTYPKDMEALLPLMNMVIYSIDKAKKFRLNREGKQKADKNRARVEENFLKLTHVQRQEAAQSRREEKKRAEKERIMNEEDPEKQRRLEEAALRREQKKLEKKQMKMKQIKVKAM
inactive: vemurafenib 0.011 | [1] 0.032 | barasertib 0.002 | [2] 0.024 | volasertib 0.014 | [3] 0.018 | [4] -0.02 | [5] -0.09 | saracatinib -0.003 | sotrastaurin 0.007 | alvocidib 0.009 | Tubastatin A 0.016 | [6] -0.015 | defactinib 0.004 | [7] -0.028 | encorafenib -0.045 | [8] -0.037 | alisertib 0.037 | [9] -0.035 | gefitinib -0.011

CCDC32 isoform 2 (UniProt Q9BV29)
inactive: vemurafenib 0.007 | [1] 0 | barasertib 0.351 | [2] -0.041 | volasertib 0.021 | [3] -0.061 | [4] -0.246 | [5] 0.065 | saracatinib 0.021 | sotrastaurin -0.012 | alvocidib -0.102 | Tubastatin A -0.033 | [6] -0.061 | defactinib 0.095 | [7] 0.04 | encorafenib 0.055 | [8] -0.065 | alisertib -0.098 | [9] -0.045 | gefitinib -0.026

ATP2B4 (UniProt P23634)
Chain of UniProt P23634 (P23634 whole entry, looked up): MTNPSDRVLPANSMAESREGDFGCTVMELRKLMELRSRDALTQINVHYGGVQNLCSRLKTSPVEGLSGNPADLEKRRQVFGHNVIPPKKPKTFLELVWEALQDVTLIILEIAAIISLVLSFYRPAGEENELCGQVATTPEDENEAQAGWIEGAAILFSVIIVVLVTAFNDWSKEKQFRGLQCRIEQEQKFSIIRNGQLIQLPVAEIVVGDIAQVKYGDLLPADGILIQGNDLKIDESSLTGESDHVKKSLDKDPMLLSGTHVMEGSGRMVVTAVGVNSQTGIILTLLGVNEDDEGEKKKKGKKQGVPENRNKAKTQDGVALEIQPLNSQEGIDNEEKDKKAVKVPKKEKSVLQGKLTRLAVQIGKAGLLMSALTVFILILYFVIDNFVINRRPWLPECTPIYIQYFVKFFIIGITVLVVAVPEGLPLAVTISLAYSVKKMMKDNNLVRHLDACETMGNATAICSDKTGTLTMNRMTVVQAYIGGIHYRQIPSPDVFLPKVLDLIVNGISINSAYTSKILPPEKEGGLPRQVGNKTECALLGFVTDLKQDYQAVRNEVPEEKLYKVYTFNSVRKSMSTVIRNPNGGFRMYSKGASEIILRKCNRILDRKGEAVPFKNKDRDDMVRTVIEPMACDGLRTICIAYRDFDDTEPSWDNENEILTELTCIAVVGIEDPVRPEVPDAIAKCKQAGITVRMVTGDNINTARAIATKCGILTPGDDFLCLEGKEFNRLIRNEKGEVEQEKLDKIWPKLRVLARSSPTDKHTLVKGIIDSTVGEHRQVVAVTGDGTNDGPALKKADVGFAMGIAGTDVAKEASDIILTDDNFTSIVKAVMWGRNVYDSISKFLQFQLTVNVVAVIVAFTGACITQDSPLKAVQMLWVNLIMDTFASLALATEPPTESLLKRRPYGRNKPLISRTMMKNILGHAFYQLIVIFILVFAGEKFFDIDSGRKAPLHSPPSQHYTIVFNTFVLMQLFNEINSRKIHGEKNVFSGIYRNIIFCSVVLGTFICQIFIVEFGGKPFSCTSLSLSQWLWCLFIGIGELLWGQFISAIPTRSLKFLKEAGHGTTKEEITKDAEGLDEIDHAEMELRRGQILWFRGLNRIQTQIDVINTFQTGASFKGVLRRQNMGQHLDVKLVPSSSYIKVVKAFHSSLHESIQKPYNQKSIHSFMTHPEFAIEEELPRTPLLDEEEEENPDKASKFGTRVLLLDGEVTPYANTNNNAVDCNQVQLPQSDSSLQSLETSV
inactive: vemurafenib 0.002 | [1] -0.002 | barasertib 0.026 | [2] -0.027 | volasertib -0.004 | [3] -0.019 | [4] -0.185 | [5] 0.145 | saracatinib 0.024 | sotrastaurin 0.009 | alvocidib -0.116 | Tubastatin A 0.015 | [6] -0.006 | defactinib -0.043 | [7] 0.001 | encorafenib 0.021 | [8] -0.041 | alisertib -0.104 | [9] 0.009 | gefitinib 0.023

CELF2 isoform 3 (UniProt O95319)
inactive: vemurafenib 0.082 | [1] 0.013 | barasertib 0.031 | [2] 0.096 | volasertib -0.05 | [3] 0.001 | [4] 0.074 | [5] -0.095 | saracatinib 0.021 | sotrastaurin -0.023 | alvocidib 0.067 | Tubastatin A -0.025 | [6] 0.019 | defactinib 0.018 | [7] -0.02 | encorafenib 0.108 | [8] -0.031 | alisertib 0.037 | [9] -0.079 | gefitinib -0.061
